Potency, outcome and max response data for six compounds are collected here from PubChem BioAssay (NCATS).

A number with no mark means an inactive call. Inconclusive results are not listed. Activity calls are given as the source filed them. Calls come from the whole dose curve; as a rule, active = well fitted curve in the direction sought with a large enough effect; inconclusive = small, poorly fitted or top-dose-only effect, or another doubt; inactive = no such curve, though single readings can be large; an effect the other way counts as inactive or inconclusive.

Assay [1] relates to Zika virus NS2B-NS3 protease (linked construct). Description: Primary screen NINDS Rhodamine qHTS for Zika virus inhibitors (AID 1347160). Note: % is set by controls: 0 for no effect and ±100 for the full control effect; nearly all actives have a fitted effect of over 55% in size. The method in brief:
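Purified linked NS2B-NS3 protease (NS2B hydrophilic domain joined to NS3 protease by flexible linker), 25 nM in 10 mM Tris-HCl pH 8.0, 0.01% Tween 20. Compounds titrated, 15 min preincubation at room temperature; 1.5 microM Rhodamine110 substrate, FITC fluorescence change over 15 min.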
A general note: In qHTS, concentration-response curves come from the screen itself.

Assay [2] has as its target Calcium and integrin-binding protein 1 (Homo sapiens) (UniProt Q99828). Nature of the assay: Primary qHTS for Identification of Calcium Integrin Binding Protein 1 (CIB1) Competitor (AID 1508620). Note: top concentration of the series differs between compounds; % is set by controls: 0 for no effect and ±100 for the full control effect. The method in brief: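 Fluorescence polarization competition: GST-tagged CIB1 (1 uM final) preincubated with compound 15 min at room temperature, then FITC-labelled alphaIIb peptide (100 nM final) added. After 15 min at room temperature, polarization read at Ex 480/Em 540.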

Assay [3] addresses Glutathione peroxidase 1 (Homo sapiens) (UniProt P07203). Description: Primary qHTS Assay for Inhibitors of Recombinant Selenoprotein Glutathione Peroxidase 1 (GPX1) (AID 1845191). Note: nearly all actives have a fitted effect of over 65% in size. The method in brief:
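GR-coupled assay: compounds preincubated 30 min at room temperature with GPX1, then reaction started with CHP; final 10 nM GPX1, 1 mM GSH, 0.5 mM CHP, 0.5 mM NADPH, 100 nM GR, 0.01% BSA, pH 7.5 Tris buffer. NADPH fluorescence (340/450 nm) read at 0 and 15 min.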

Assay [4] concerns the target Phospholipid hydroperoxide glutathione peroxidase GPX4 (Homo sapiens) (UniProt P36969). Nature of the assay: Primary qHTS Assay for Inhibitors of Recombinant Selenoprotein Glutathione Peroxidase 4 (GPX4) (AID 1845192). Note: % is set by controls: 0 for no effect and ±100 for the full control effect; nearly all actives have a fitted effect of over 65% in size. An outline of the steps:
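GR-coupled assay: recombinant GPX4 preincubated 30 min with compound at room temperature; final 200 nM GPX4, 1 mM GSH, 0.5 mM cumene hydroperoxide, 0.5 mM NADPH, 100 nM GR, 0.01% BSA, pH 7.5 Tris. NADPH fluorescence (340/450 nm) read at 0 and 15 min.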

The target in assay [5] is Luciferin 4-monooxygenase (Photinus pyralis) (UniProt P08659). Nature of the assay: Primary firefly luciferase (FLuc) qHTS assay for identification of artifact compounds. (AID 1845220). Note: nearly all actives have a fitted effect of over 60% in size. The conditions noted are these: outcome: dose series up to 54.1 µM unless noted. The method in brief: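 Titrated compounds were incubated 15 min at RT, protected from light, with luciferin and ATP at 10 uM; reaction started with 10 nM FLuc, luminescence imaged at 5 min, and concentration-response fitted by Hill equation.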

Assay [6] is described as follows: Primary fluorescence-based thiol-reactive (MSTI) qHTS assay for identification of artifact compounds. (AID 1845221). Note: nearly all actives have a fitted effect of over 65% in size. Note: potency is the fitted concentration of half-maximal effect. The method in brief:
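Compounds were incubated 1 h at room temperature in the dark with the MSTI probe (4 uM) in PBS pH 7.4, 2% DMSO. Signals were normalized between Acetyl-MSTI and MSTI.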

Assay [7] concerns Nanoluciferase (engineered Oplophorus gracilirostris luciferase). Description: Primary Nanoluciferase (NLuc) qHTS assay for identification of artifact compounds. (AID 1845222).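 Note: NLuc secreted into diluted conditioned medium of S16 cells; 0% = DMSO and -100% = no enzyme.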 The method in brief: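 qHTS format, against NLuc in S16 cell-conditioned medium. Nano-Glo substrate 1:100 was added after 15 min at room temperature. Luminescence was taken after a further 5 min.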
Assay [8] is described as follows: Primary redox qHTS assay for identification of artifact compounds. (AID 1845223).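 Note: 0% = DMSO and 100% = reference compound.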 The method in brief:
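Amplex Red (25 uM) and HRP (250 mU/mL) in HBSS, with compounds for 15 min, then 250 uM DTT for 30 min, room temperature, dark. Fluorescence 525/598 nm read; normalized to DMSO and 10 uM DA3003; Hill fit.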

The test system of another assay is HaCat. Nature of the assay: Cytotoxic Profiling of Annotated Libraries Using Quantitative High-Throughput Screening (AID 1296008). For max response: % is set by controls: 0 for no effect and ±100 for the full control effect. Note: nearly all actives have a fitted effect of over 60% in size. Note: potency is the fitted concentration of half-maximal effect. The conditions noted are these: Five cell lines viability, CellTiter-Glo ATP luminescence, 48-72 h; max response: hits give low values. An outline of the steps:
(§1)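 Cells exposed to compounds for 48 or 72 hr at 37 degrees Celsius. Viability read as ATP-coupled luminescence with CellTiter-Glo after 10 min at room temperature.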

The test system of a further assay is NIH3T3. Described as above. To be noted: Five cell lines viability, CellTiter-Glo ATP luminescence, 48-72 h; max response: hits give low values. The method in brief:
as §1
(ATP-based viability assays read luminescence as a measure of living cells.)

In a further assay the test system is C33A. Nature of the assay: Primary qHTS to identify gynecologic anti-cancer compounds using libraries of approved drugs and bioactive compounds (AID 1345084). Note: % is set by controls: 0 for no effect and ±100 for the full control effect; nearly all actives have a fitted effect of over 55% in size. To be noted: Gynecologic cancer cell panel viability, ATPlite luminescence, 48 h; series mostly up to 57.5 µM. The method in brief:
(§2)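 Luminescence from the ATPlite ATP-monitoring reagent indicates viable cell number; lower signal means cytotoxicity. Cells received compound 16 h after seeding and were exposed for 48 h across five concentrations.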

The next assay has as its system CAOV3. The description is as above. To be noted: Gynecologic cancer cell panel viability, ATPlite luminescence, 48 h; series mostly up to 57.5 µM. The method in brief: as §2
The subject of the next assay is CASKI. The assay is described as above. The conditions noted are these: Gynecologic cancer cell panel viability, ATPlite luminescence, 48 h; series mostly up to 57.5 µM. An outline of the steps:
as §2

The test system of another assay is Es-2. The assay is described as above. The conditions noted are these: Gynecologic cancer cell panel viability, ATPlite luminescence, 48 h; series mostly up to 57.5 µM. The method in brief: as §2
The test system of the next assay is Hek293T. The assay is described as above. To be noted: Gynecologic cancer cell panel viability, ATPlite luminescence, 48 h, control line for the selectivity index; series mostly up to 57.5 µM. The method in brief: as §2
The test system of a further assay is JEG-3. Described as above. To be noted: Gynecologic cancer cell panel viability, ATPlite luminescence, 48 h; series mostly up to 57.5 µM. The method in brief: as §2
A further assay deals with OV90. The description is as above. To be noted: Gynecologic cancer cell panel viability, ATPlite luminescence, 48 h; series mostly up to 57.5 µM. An outline of the steps: as §2
For another assay, the system named is PA-1. Described as above. To be noted: Gynecologic cancer cell panel viability, ATPlite luminescence, 48 h; series mostly up to 57.5 µM. An outline of the steps:
as §2

For another assay, the system named is Tov-21-G. The assay is described as above. The conditions noted are these: Gynecologic cancer cell panel viability, ATPlite luminescence, 48 h; series mostly up to 57.5 µM. An outline of the steps: as §2
The subject of the next assay is Tov112D. The description is as above. To be noted: Gynecologic cancer cell panel viability, ATPlite luminescence, 48 h; series mostly up to 57.5 µM. The method in brief:
as §2

Chain of Phospholipid hydroperoxide glutathione peroxidase GPX4 (Homo sapiens) (P36969 whole entry, looked up): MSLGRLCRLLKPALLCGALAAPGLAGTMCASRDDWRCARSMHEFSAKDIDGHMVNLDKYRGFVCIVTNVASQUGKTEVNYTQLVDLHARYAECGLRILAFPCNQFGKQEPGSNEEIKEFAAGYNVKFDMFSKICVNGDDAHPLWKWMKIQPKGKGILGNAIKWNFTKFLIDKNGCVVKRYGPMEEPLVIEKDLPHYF
Chain of Calcium and integrin-binding protein 1 (Homo sapiens) (Q99828 whole entry, looked up): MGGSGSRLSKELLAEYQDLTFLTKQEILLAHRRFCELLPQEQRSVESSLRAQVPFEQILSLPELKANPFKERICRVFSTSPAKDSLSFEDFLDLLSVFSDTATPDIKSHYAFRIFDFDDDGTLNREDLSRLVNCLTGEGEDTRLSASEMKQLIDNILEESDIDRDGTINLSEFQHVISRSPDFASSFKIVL
Chain of Glutathione peroxidase 1 (Homo sapiens) (P07203 whole entry, looked up): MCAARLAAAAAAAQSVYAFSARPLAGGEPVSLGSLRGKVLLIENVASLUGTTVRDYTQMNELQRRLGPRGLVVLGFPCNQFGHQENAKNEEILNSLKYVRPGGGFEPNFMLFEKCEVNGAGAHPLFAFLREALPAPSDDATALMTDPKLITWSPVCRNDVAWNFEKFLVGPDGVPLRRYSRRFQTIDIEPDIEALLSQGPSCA

Regarding `CC1=CC2/C=C(\C)CCC(O)C(O)/C=C/C(=O)OC23C(=O)NC(CC(C)C)C3C1C` (stereo not drawn), the Potency result in assay [1], in assay [2], in [3], in assay [4], in assay [6] and in assay [7] was “inactive” in each case. Also, the Potency result (in [8]; in the assay on C33A; in the assay with CAOV3; in the assay with CASKI; in the assay with Es-2; in the assay on Hek293T) was “inactive” throughout. The Potency result in the assay with JEG-3, in the assay with OV90, in the assay on PA-1, in the assay with Tov-21-G and in the assay on Tov112D was “inactive” each time. Besides, the call (in assay [5]; with HaCat) was inactive. For the same compound, the max response in the assay on NIH3T3 was -15.3%.
Consider `CCC1CN2CCc3cc(OC)c(OC)cc3C2CC1CC1=NCCc2cc(O)c(OC)cc21` (stereo not drawn), for which the Potency entry (in assay [2]; in assay [4]; in assay [7]; in the assay on C33A; with CAOV3; with CASKI) was “inactive” in each case. Moreover, the Potency entry in the assay with Es-2, in the assay with Hek293T, with JEG-3, in the assay on OV90, in the assay with PA-1 and with Tov-21-G was “inactive” in each case. Also, the Potency entry with Tov112D was “inactive”. The compound was called inactive (in [5]; with HaCat).
Turning to `Cc1cccc(NC(=O)NC2N=C(c3ccccc3)c3ccccc3N(CC(=O)c3ccccc3C)C2=O)c1` (stereo not drawn), the Potency result (in [2]; in assay [3]; in [4]; in [6]; in [7]; in the assay with C33A) was “inactive” each time. In addition, the Potency entry in the assay with CASKI, in the assay on Es-2, in the assay on Hek293T, in the assay with JEG-3, in the assay with OV90 and in the assay on PA-1 was “inactive” in each case. Besides, the Potency entry with Tov-21-G and in the assay on Tov112D was “inactive” throughout. Also, the result (in assay [5]; in the assay with HaCat; with NIH3T3) was inactive.
Take `CC1(C)C(=O)N(c2ccc(C#N)c(C(F)(F)F)c2)C(=S)N1c1ccc(C(N)=O)c(F)c1`: the Potency entry (in [1]; in [2]; in assay [3]; in assay [4]; in [7]; in the assay on C33A) was “inactive” in each case. Besides, the Potency result in the assay on CASKI, with Es-2, in the assay on Hek293T, in the assay on JEG-3, with OV90 and in the assay on PA-1 was “inactive” each time. For the same compound, the Potency result in the assay with Tov-21-G and in the assay with Tov112D was “inactive” throughout. The result (in assay [5]; in the assay on HaCat) was inactive. Moreover, the max response with NIH3T3 was 0.467%.
For `CN1C(=O)[C@]23CC4C(C)(C)[C@@]5(C[C@@]41CN2CC[C@@]3(C)O)C(=O)Nc1c5ccc2c1OC=CC(C)(C)O2` (stereo partly drawn), the Potency result (in assay [3]; in assay [4]; in [7]; in assay [8]; in the assay on C33A; with CAOV3) was “inactive” each time. The Potency result in the assay on CASKI, with Es-2, with Hek293T, with JEG-3, in the assay on OV90 and in the assay on PA-1 was “inactive” throughout. The Potency result in the assay with Tov-21-G and in the assay with Tov112D was “inactive” in each case. Besides, the result in [5] was inactive. Further, the max response is -7.56% in the assay on HaCat and -0.852% with NIH3T3.
On to `CC1CCCC(O)CCC/C=C/c2cc(O)cc(O)c2C(=O)O1` (stereo not drawn), for which the Potency result (in assay [2]; in assay [4]; in assay [7]; in [8]; with CAOV3; with CASKI) was “inactive” in each case. The Potency entry in the assay on Es-2, in the assay with Hek293T, in the assay on JEG-3, in the assay with OV90, in the assay on PA-1 and with Tov-21-G was “inactive” throughout. Further, in the assay on Tov112D, the Potency entry was “inactive”. For the same compound, the result in assay [5] was inactive. In addition, the Potency was 1.85 µM (active) in assay [6] and 8.05 µM (active) in the assay with NIH3T3. In addition, in the assay on HaCat, the max response was 0.224%.
